Laboratory results: the supplement of paper PMC6555819

system: FXR:RXRa (NR concentration 270 nM, RXRa partner concentration 90 nM); test: PBM binding z-score (relative to random genomic background probes); higher = stronger binding; sequences stand for … in GC…GCGATTGACAGCGTAGAATGAAGG
Summary of the method: (§1)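 Each nuclear receptor dimer, without ligand, was incubated for 1 h on custom Agilent 4×180K protein-binding microarrays. Binding was detected with antibodies against each partner (one per run), and scanned fluorescence was regression-normalized. The binding z-scores are referenced to random human genomic background probes.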

Sequence	PBM binding z-score
CCTGCTACGTCAATGGTCAGCTAAAGCAGCTCGC	-0.5
ACTATTAGTTGACTTAGGGCGACCGATACGACGC	0.233
ATCTCTAGGTAAACTTCAGTGAAAGATCGATAGA	0.831
CTACCAAGGTGAACACGGTCGTTGATTACTATTC	0.926
ATCTCTAGGTTACCAAGTTCAGTGAATGCCGAAC	0.872
CCTAGGAGGACAGAAGGTCAGAGCTGTCCGCTTT	1.3
AGTCAAAGTTCAGGACGAGGTGACGTAAAGCACG	4.38
CCTACTGGTCCATTCAGAGGTCATTGATCATATG	2.73
ACTATTAGTTGGCTTAGGGCAACCGATACGACGC	0.0688
TCTGCTAGGTCAACGATGGTGAGCTAATCTGCTA	2.96
ATATGTAGGTTACATCCGTGTCATTCAGGCTATG	0.799
ACTATTGGTTGACTTAGGGCAACCGATACGACGC	0.0585
GCTAGCAGGCCATTTGGGTCACGCAATGACGGGC	0.679
CGTCAAAGTTCAAGGTAACGTATCAGAAAGCAGC	5.57
CGTCAAAGTTCAACTAAGGTATCGTAAAGCACGC	7.21
CCTTACGCGTCACTCCAGGTTATAGCATCGGAGT	1.11
CCTCGGAGGACAGAATGTCAGAGCTGTCCGCTTT	-0.31
CCGACTGGGGCAAAAGGTTACCATAAGCCAGCCC	0.815

system: LXRa:RXRa (NR concentration 270 nM, RXRa partner concentration 90 nM); test: as above
Summary of the method: as §1

Sequence	PBM binding z-score
TCAAGTTGGTCAAAGGTCACACACTCGAAATGCG	5.75
ACTAGCAGGCCAAGGATCACTCAAGATTAGTCCG	-0.212
ACTTACGGGTCAGCGAGGTTATAGCACGCGTATA	3.87
TCTATCAGTTGATTAGGGCAACCGAAACAGCGGA	0.15
CCTTACGGGTCACTCCAGGTTATGGCATCGGAGT	7.21
CCTTACGGGTCAAGGTTACAGCACGGGTGGTACG	3.96
CGTCCAAGGTCAAGGTCAGTGACAGAGACTCGAA	5.86
ATCTCTAGGGAAAGTTCAGTGAAAGATCGATAGA	1.28
ACAGACAGGTGATGAAGGTAACCCAGGCTATCAT	-0.103
TCATATAGGTAAATGCGAGGTGAAAGTCCGATCT	1.58
CAAACTAGGTCACAGAGGTCAAAGGCCGTGCGTA	6.33
CCTAGTTGGTGAGGAGGTCACACACCGGATATGA	3.07
CCTGCTAGGTCATGGTCAGCTAATCTACAGTATG	2.6
ATATGTAAGTTACATCCGGGTCATTCAGGCTATG	2.38
TCTTGTAGATCAGCAGGTTAAGACAGCTGGCCAA	0.423
TCTGCTAGGTCATTTGGTCAGCTAACGAGCTGCC	3.21
CCTACTGGGCCACGAAAGGTCAGTGATTCAGTGA	3.12
CCTACTGGGCCAAGGTCATTTATCAGTCAAAGCA	3
ATATGTAGGTTACATCCGGGTCCTTCAGGCTATG	1.72
AGAATGAGGTTATACGTAGATTAGGGAAGAAAGT	1.89

Sequence	PBM binding z-score
CCTAGTTGGTCAAGGTCAGACACGCTATAGGTAC	2.38
TGATTGAGGTTAAAGATCAGGGAACGTGGCGTCG	2.42
CCTGCTACGTCAATGGTCAGCTAAAGCAGCTCGC	-0.409
ACTATTAGTTGACTTAGGGCGACCGATACGACGC	-0.0475
ATCTCTAGGTAAACTTCAGTGAAAGATCGATAGA	0.515
CTACCAAGGTGAACACGGTCGTTGATTACTATTC	0.679
ATCTCTAGGTTACCAAGTTCAGTGAATGCCGAAC	1.95
CCTAGGAGGACAGAAGGTCAGAGCTGTCCGCTTT	1.59
AGTCAAAGTTCAGGACGAGGTGACGTAAAGCACG	3.95
CCTACTGGTCCATTCAGAGGTCATTGATCATATG	4.6
ACTATTAGTTGGCTTAGGGCAACCGATACGACGC	-0.0139
TCTGCTAGGTCAACGATGGTGAGCTAATCTGCTA	1.8
ATATGTAGGTTACATCCGTGTCATTCAGGCTATG	4.06
ACTATTGGTTGACTTAGGGCAACCGATACGACGC	0.381
GCTAGCAGGCCATTTGGGTCACGCAATGACGGGC	0.476
CGTCAAAGTTCAAGGTAACGTATCAGAAAGCAGC	5.5
CGTCAAAGTTCAACTAAGGTATCGTAAAGCACGC	6.22
CCTTACGCGTCACTCCAGGTTATAGCATCGGAGT	4.05
CCTCGGAGGACAGAATGTCAGAGCTGTCCGCTTT	-0.467
CCGACTGGGGCAAAAGGTTACCATAAGCCAGCCC	3.36

system: LXRa homodimer (NR concentration 270 nM); test: as above
Summary of the method: as §1

Sequence	PBM binding z-score
TCAAGTTGGTCAAAGGTCACACACTCGAAATGCG	3.72
ACTAGCAGGCCAAGGATCACTCAAGATTAGTCCG	-0.373
ACTTACGGGTCAGCGAGGTTATAGCACGCGTATA	0.399
TCTATCAGTTGATTAGGGCAACCGAAACAGCGGA	-0.239
CCTTACGGGTCACTCCAGGTTATGGCATCGGAGT	1.54
CCTTACGGGTCAAGGTTACAGCACGGGTGGTACG	0.209
CGTCCAAGGTCAAGGTCAGTGACAGAGACTCGAA	1.34
ATCTCTAGGGAAAGTTCAGTGAAAGATCGATAGA	0.993
ACAGACAGGTGATGAAGGTAACCCAGGCTATCAT	-0.116
TCATATAGGTAAATGCGAGGTGAAAGTCCGATCT	0.216
CAAACTAGGTCACAGAGGTCAAAGGCCGTGCGTA	6.87
CCTAGTTGGTGAGGAGGTCACACACCGGATATGA	1.61
CCTGCTAGGTCATGGTCAGCTAATCTACAGTATG	0.19
ATATGTAAGTTACATCCGGGTCATTCAGGCTATG	0.923
TCTTGTAGATCAGCAGGTTAAGACAGCTGGCCAA	-0.459
TCTGCTAGGTCATTTGGTCAGCTAACGAGCTGCC	1.04
CCTACTGGGCCACGAAAGGTCAGTGATTCAGTGA	1.41
CCTACTGGGCCAAGGTCATTTATCAGTCAAAGCA	1.94
ATATGTAGGTTACATCCGGGTCCTTCAGGCTATG	0.152
AGAATGAGGTTATACGTAGATTAGGGAAGAAAGT	0.103

Sequence	PBM binding z-score
CCTAGTTGGTCAAGGTCAGACACGCTATAGGTAC	1.11
TGATTGAGGTTAAAGATCAGGGAACGTGGCGTCG	0.0848
CCTGCTACGTCAATGGTCAGCTAAAGCAGCTCGC	-0.45
ACTATTAGTTGACTTAGGGCGACCGATACGACGC	-0.0351
ATCTCTAGGTAAACTTCAGTGAAAGATCGATAGA	0.351
CTACCAAGGTGAACACGGTCGTTGATTACTATTC	0.219
ATCTCTAGGTTACCAAGTTCAGTGAATGCCGAAC	1.86
CCTAGGAGGACAGAAGGTCAGAGCTGTCCGCTTT	0.0675
AGTCAAAGTTCAGGACGAGGTGACGTAAAGCACG	1.24
CCTACTGGTCCATTCAGAGGTCATTGATCATATG	7.06
ACTATTAGTTGGCTTAGGGCAACCGATACGACGC	0.0233
TCTGCTAGGTCAACGATGGTGAGCTAATCTGCTA	-0.337
ATATGTAGGTTACATCCGTGTCATTCAGGCTATG	0.794
ACTATTGGTTGACTTAGGGCAACCGATACGACGC	-0.0343
GCTAGCAGGCCATTTGGGTCACGCAATGACGGGC	-0.416
CGTCAAAGTTCAAGGTAACGTATCAGAAAGCAGC	2.87
CGTCAAAGTTCAACTAAGGTATCGTAAAGCACGC	4.37
CCTTACGCGTCACTCCAGGTTATAGCATCGGAGT	1.55
CCTCGGAGGACAGAATGTCAGAGCTGTCCGCTTT	-0.713
CCGACTGGGGCAAAAGGTTACCATAAGCCAGCCC	-0.19
